Screening data from PubChem BioAssay.
RAD52 anneal inh = RAD52 DNA annealing inhibitors, primary screen, biochemical, FRET, single point, set 2; hit rate 0.46% among 360,000; recombinant RAD52 DNA annealing, FRET fluorescence; inhibition, % at 18.7 µM; DNA repair protein RAD52 homolog (Homo sapiens), P43351; AID 651710, 2012;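 active means every replicate showing at least 50% inhibition; inconclusive means mean inhibition at least 50% but not in every replicate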
Target sequence (P43351 whole entry, looked up): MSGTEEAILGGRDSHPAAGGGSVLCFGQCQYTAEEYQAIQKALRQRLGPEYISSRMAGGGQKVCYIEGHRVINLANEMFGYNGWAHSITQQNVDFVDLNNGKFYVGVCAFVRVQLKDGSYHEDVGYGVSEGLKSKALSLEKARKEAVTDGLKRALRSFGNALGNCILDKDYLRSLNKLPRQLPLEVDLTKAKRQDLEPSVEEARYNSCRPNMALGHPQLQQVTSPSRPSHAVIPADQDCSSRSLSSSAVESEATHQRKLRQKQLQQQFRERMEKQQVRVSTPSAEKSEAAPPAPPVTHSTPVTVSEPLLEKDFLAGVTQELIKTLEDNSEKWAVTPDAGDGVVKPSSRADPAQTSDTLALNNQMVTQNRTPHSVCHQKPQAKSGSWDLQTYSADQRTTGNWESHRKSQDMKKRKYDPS
AF4-AF9 inh = inhibitors of AF4 peptide binding to AF9, primary screen, biochemical, AlphaScreen, biotin-AF4 peptide, FLAG-AF9, single point. Protein AF-9 (Homo sapiens), P42568. inhibition, % at 10 µM. hit rate 0.47% among 350,000. AID 651704, 2012;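 active means every replicate reaching a set inhibition limit, whatever the replicate mean, cut at about 25% in these data; inconclusive means mean inhibition reaches that limit but some replicates miss it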;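 further: 0% = plate neutral control median and 100% = total signal loss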
CASP6 VEID inh = human caspase-6 inhibitors, primary screen, biochemical, VEID-R110 fluorescence, single point, set 2; purified caspase-6, Z-VEID-R110 cleavage fluorescence; inhibition, % at 12.5 µM; hit rate 0.53% among 350,000;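 active means mean inhibition across replicates at least about 35%, with every replicate also reaching that limit, limit read from the data; inconclusive means only one of the two criteria met; inactive means neither criterion met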;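 further: 0% = median of neutral control wells and 100% = no fluorescence left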
Target sequence (P55212 24-179 limits assumed): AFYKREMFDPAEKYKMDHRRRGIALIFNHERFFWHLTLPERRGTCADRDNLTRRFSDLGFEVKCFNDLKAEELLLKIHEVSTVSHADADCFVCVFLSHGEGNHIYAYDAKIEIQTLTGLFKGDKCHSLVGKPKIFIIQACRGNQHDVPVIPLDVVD
Target sequence (P55212 194-293 limits assumed): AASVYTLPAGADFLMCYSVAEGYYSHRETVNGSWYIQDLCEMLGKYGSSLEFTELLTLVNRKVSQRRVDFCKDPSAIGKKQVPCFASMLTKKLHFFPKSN
Glyco luc inh = increase of ERlucT glycosylation luciferase signal, primary screen, N-linked glycosylation inhibitor project, D54 ERlucT cells, luminescence, set 2. hit rate 0.23% among 360,000. AID 588692, 2011. reporter increase, % at 12.5 µM. D54 ERlucT glycosylation luciferase reporter, 24 h; percent of 100 nM tunicamycin response;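 active means mean luciferase reporter signal, scaled so untreated is 0 and the glycosylation-blocking control 100, at or above a set limit in every replicate; inconclusive means mean reaches the limit but not every replicate does; inactive means mean below the limit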;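 further: luciferase carries N-glycosylation sites so blocking glycosylation raises the light; 0% = median of neutral control wells and 100% = median of 100 nM tunicamycin wells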
RAD54 branch = inhibitors of human RAD54 branch migration, primary screen, biochemical, fluorescence, single point; RAD54 Holliday junction branch migration, FAM/BHQ fluorescence; hit rate 0.14% among 360,000; DNA repair and recombination protein RAD54-like (Homo sapiens), Q92698; AID 602329, 2012; inhibition, % at 10.4 µM;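 active means mean normalized replicate activity at least 40 and at least half of replicates scoring 40 or more; inconclusive means only one of the two criteria met; inactive means mean below 40 and under half of replicates reaching 40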;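 further: 0% = median of neutral control wells and 100% = median of positive control wells; inhibitors cause a drop in the FAM fluorescence signal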
Starred values were filed as active, the others as inactive; ? = inconclusive; . = not tested or not shown; ! = not confirmed by another sample. The list is not random: actives were taken first. Their share in the collection is about 1.2%.

SMILES	RAD52 anneal inh	AF4-AF9 inh	CASP6 VEID inh	Glyco luc inh	RAD54 branch
O=C(O)C(c1ccccc1)N1C(=O)/C(=C\c2ccc(-c3ccccc3Cl)o2)SC1=S (centres undefined)	-321.1	0.3	85.7*	-0.7	-9.2
COCC(=O)N1CC2(CCN(C(=O)NC(C)C)CC2)c2c(n(C)c3cc(OC)ccc23)[C@H]1CO	7.5	-1.4	.	.	.
CCOc1ccc(NC(=O)c2ccccc2NC(=O)CN2CCCCCC2)cc1	-5.0	-0.3	-5.0	-10.6	3.8
COC(=O)c1ccc(/C=C/C(=O)c2ccc(OC)c(OC)c2)cc1	.	.	.	62.4*	3.7
C[C@H](CO)N1C[C@H](C)[C@H](CN(C)C(=O)c2cccc(F)c2)Oc2cc(C#CC3CC3)ccc2S1(=O)=O	13.9	0.6	-0.6	.	0.7
CCCN1C[C@@H](C)[C@H](OC)CN(C)C(=O)c2ccc(NC(=O)c3cccc(F)c3)cc2OC[C@@H]1C	-0.1	45.0*	-0.9	.	-2.4
O=C1CC(NS(=O)(=O)c2cc(F)ccc2F)CN1c1cccc(F)c1 (centres undefined)	-13.4	-2.5	37.3*	-0.8	.
C[C@@H]1CN([C@@H](C)CO)C(=O)Cc2cc(NC(=O)Nc3ccc(C(F)(F)F)cc3)ccc2O[C@@H]1CN(C)S(=O)(=O)c1cccs1	5.7	1.1	2.0	.	2.7
CC1CCN(c2nc(/C=C/c3ccccc3)nc3ccccc23)CC1	-14.3	32.2*	-3.4	0.4	.
CCN(CC)S(=O)(=O)c1ccc(N2CCOCC2)c(NC(=O)c2[nH]c(C)c(C(C)=O)c2C)c1	-11.1	-2.9	-1.9	63.1*	2.7
COc1ccc2c3c(n(C)c2c1)[C@@H](CO)N(C(=O)C1CCC1)CC31CCN(Cc2cccc(F)c2)CC1	10.5	29.2*	3.0	.	.
CN(C)c1ccc(C=C2C=C(c3ccccc3)OC2=O)cc1	-8.9	-8.8	-1.7	3.2	-1.9
COc1ccccc1/C=C1\SC(=S)N(CCC(=O)Nc2ccc(C(=O)O)c(O)c2)C1=O	-12.3	25.8*	40.8*	2.8	.
Cc1noc(C)c1S(=O)(=O)Nc1ccc2c(c1)C(=O)N([C@H](C)CO)C[C@@H](C)[C@@H](CN(C)S(=O)(=O)c1ccc(F)cc1)OCCCC[C@@H](C)O2	57.4*	1.5	1.8	.	-8.7
C[C@H](CO)N1C[C@H](C)[C@H](CN(C)Cc2ccc(Oc3ccccc3)cc2)Oc2ccc(NS(=O)(=O)c3ccccc3)cc2CC1=O	-12.2	6.0	51.8*	.	3.2
C[C@@H]1CN([C@H](C)CO)C(=O)c2cc(NS(=O)(=O)c3cn(C)cn3)ccc2O[C@@H](C)CCCCO[C@H]1CN(C)Cc1ccncc1	-5.1	-4.0	0.9	.	0.4
CCCN(C)C[C@@H]1Oc2cc(C#Cc3cccc(F)c3)ccc2S(=O)(=O)N([C@H](C)CO)C[C@@H]1C	-17.9	4.3	-1.3	.	-11.1
CNC(=O)C[C@H]1CC[C@H]2[C@@H](COc3ccc(NC(=O)Nc4cccc(F)c4)cc3C(=O)N2C)O1	.	.	.	.	-2.9
CC1=NN(c2ccc(Cl)c(C(=O)O)c2)C(=O)C1	-12.2	2.6	81.8*	0.4	.
Cc1ccc2nc(-c3ccc(SCC(=O)Nc4nnc(C)s4)nc3)[nH]c2c1	.	.	.	102.4*	.
CN1c2ccc(C3=CCCCC3)cc2[C@@H]2[C@@H](CCN2C(=O)C2CCCCC2)[C@@H]1CO	8.0	?	.	.	.
C[C@@H]1CN([C@H](C)CO)C(=O)c2cccc(NC(=O)Nc3ccc(C(F)(F)F)cc3)c2O[C@@H]1CN(C)CC1CCCCC1	56.9*	6.8	-1.9	.	7.5
COCCn1c(SCc2ccccc2F)nc2ccccc2c1=O	4.1	-0.7	-1.8	-1.9	2.1
C1=C2C[N+]3(CCCC3)CC2Cc2ccc3ccccc3c21 (centres undefined)	23.2	.	-5.3	4.2	54.1*
C[C@@H]1CN([C@@H](C)CO)C(=O)c2cccc(NS(=O)(=O)c3ccccc3)c2O[C@H]1CN(C)Cc1ccncc1	0.7	0.2	2.9	.	8.9
SMILES	RAD52 anneal inh	AF4-AF9 inh	CASP6 VEID inh	Glyco luc inh	RAD54 branch
Cc1noc(C)c1S(=O)(=O)Nc1ccc2c(c1)C(=O)N([C@@H](C)CO)C[C@H](C)[C@@H](CN(C)S(=O)(=O)c1ccc(F)cc1)OCCCC[C@H](C)O2	75.1*	-0.3	1.3	.	-5.1
O=C(CCS(=O)(=O)c1ccc(Br)cc1)NC1CCCCCC1	-5.8	-11.5	60.7*	3.0	2.0
CN(C)C(=O)[C@@H]1[C@@H](CO)[C@@H]2Cn3c(ccc(-c4cccnc4)c3=O)[C@@H]2N1Cc1ccccc1F	-4.5	-10.1	-1.9	.	8.3
COc1ccc(C2c3[nH]c4ccccc4c3CCN2Cc2cccn2-c2ncccn2)cc1C (centres undefined)	-12.0	30.6*	-4.2	-5.1	-0.7
c1cc(N2CCCCC2)nc(N2CCCCC2)n1	-16.6	1.3	-6.6	-4.2	-4.5
CCOC(=O)[C@H]1[C@H]2COc3ccc(C)cc3[C@@H]2N2C(=O)c3cc(OC)c(OC)cc3NC(=O)[C@@]12C	16.6	2.8	1.3	8.9	-0.6
Cc1noc(C)c1S(=O)(=O)Nc1ccc2c(c1)C(=O)N([C@H](C)CO)C[C@@H](C)[C@@H](CN(C)C(=O)NC1CCCCC1)OCCCC[C@H](C)O2	-25.9	-4.9	-0.2	.	2.1
COc1ccc(NC(=O)N2C[C@@H]3N[C@H](C2)[C@@H]3c2ccc(-c3ccc(OC)cc3)cc2)cc1	67.6*	3.4	2.1	.	.
O=C(C1CCCC1)N1CC[C@@H]2[C@H](CO)Nc3ccc(C4=CCCCC4)cc3[C@@H]21	21.4	34.3*	0.3	.	.
O=C(O)/C(=C\c1cccc([N+](=O)[O-])c1)c1ccc(S(=O)(=O)N2CCCCC2)s1	-2.5	-24.4	40.8*	2.1	.
COC(=O)C[C@@H]1C[C@@H]2c3cc(NS(=O)(=O)c4ccc(OC)cc4)ccc3O[C@@H]2[C@H](CO)O1	.	.	.	.	1.9
C[C@@H]1CN([C@H](C)CO)C(=O)Cc2cc(NS(C)(=O)=O)ccc2O[C@@H]1CN(C)S(=O)(=O)c1ccccc1	10.0	-0.7	-2.1	.	4.4
CN(C)S(=O)(=O)c1cccc(NC(=S)N/N=C/c2ccc(O)c(O)c2O)c1	-26.2	2.2	37.9*	-0.4	11.1
COc1ccc(C#Cc2ccc3c(c2)[C@H]2[C@H](CCN2S(=O)(=O)c2cccc(OC)c2)[C@H](CO)N3C)cc1	62.1*	2.0	-0.1	.	7.7
